USP28 block: blocks human USP28 ubiquitin-rhodamine cleavage | Q96RU2 | purified USP28, Ub-rhodamine cleavage fluorescence, 30 min | inhibition, % at 25 µM | actives 3% (n = 47,000)
Target sequence (Q96RU2 whole entry, looked up): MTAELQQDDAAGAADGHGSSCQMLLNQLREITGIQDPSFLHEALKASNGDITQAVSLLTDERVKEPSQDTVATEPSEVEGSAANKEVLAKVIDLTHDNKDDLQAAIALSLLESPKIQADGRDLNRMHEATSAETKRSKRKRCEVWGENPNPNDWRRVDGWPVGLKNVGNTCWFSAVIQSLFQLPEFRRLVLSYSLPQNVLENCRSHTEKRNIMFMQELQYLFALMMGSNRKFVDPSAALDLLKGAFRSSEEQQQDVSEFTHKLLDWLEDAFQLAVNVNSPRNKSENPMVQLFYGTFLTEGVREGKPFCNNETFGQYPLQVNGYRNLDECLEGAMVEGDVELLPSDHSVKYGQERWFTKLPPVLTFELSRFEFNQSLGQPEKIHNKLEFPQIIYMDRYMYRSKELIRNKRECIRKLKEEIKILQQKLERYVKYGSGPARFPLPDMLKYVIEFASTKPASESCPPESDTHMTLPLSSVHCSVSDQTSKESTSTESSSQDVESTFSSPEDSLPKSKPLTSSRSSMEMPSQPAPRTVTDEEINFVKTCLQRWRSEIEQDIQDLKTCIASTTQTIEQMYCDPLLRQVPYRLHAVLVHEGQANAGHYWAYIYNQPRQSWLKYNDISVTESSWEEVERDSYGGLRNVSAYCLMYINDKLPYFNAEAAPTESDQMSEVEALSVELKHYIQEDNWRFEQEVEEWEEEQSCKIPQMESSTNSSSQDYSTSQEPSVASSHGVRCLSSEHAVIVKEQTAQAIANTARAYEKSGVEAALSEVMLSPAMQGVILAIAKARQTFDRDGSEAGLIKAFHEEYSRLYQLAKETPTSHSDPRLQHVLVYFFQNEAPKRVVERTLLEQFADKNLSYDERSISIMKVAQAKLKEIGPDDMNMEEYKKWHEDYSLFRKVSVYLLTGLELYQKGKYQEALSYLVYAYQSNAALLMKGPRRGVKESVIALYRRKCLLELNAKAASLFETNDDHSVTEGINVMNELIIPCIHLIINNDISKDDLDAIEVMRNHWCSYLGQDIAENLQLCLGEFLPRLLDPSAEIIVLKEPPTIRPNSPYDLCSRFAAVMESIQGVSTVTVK
USP30 block: human USP30 deubiquitinase inhibition. AID 1645860. purified USP30, Ub-rhodamine cleavage fluorescence. inhibition, % at 25 µM. actives 5.3% (n = 47,000). Q70CQ3
The depositor's hits bear a star. Compounds with a hit are over-represented: about 7% of the library has one in this group of screens. Cut-off read from the data, not from the text of the source: active = inhibition above about 30%; inactive = the rest.

SMILES	USP28 block	USP30 block
Cc1ccc(C2C3=C(NCCN=C3c3ccccc3)C(=O)N2c2ccccc2)cc1 (stereo not given)	21	41*
Cc1cc(Cl)ccc1NC(=O)c1cc(-c2cccnc2)n[nH]1	93*	23
Cc1ccccc1NC(=O)C(C)Sc1nnc(-c2cccnc2)o1 (stereo not given)	-4	-9
O=C(c1nc(-c2cn(-c3cccc(F)c3)nn2)no1)N1CCOCC1	-5	-1
Cc1ccccc1NC(=O)c1cc(-c2cccc([N+](=O)[O-])c2)oc1C	-2	-8
O=C(CSc1n[nH]c(-c2ccc(F)cc2)n1)Nc1ccc(F)cc1F	11	15
Cc1cccc(-c2cc3nccc(C4CCCNC4)n3n2)c1 (stereo not given)	13	6
C[C@H]1C(=O)N(C)[C@@H]2CCN(C(=O)C3CCCCC3)[C@@H]2C(=O)N1C	12	33*
Cc1nn(-c2ccccc2)c2c1[C@@H](c1ccc3c(c1)OCCO3)[C@H](NC(=O)c1ccccc1)C(=O)N2	-10	-24
CC1CCCCN1S(=O)(=O)c1ccc(C(=O)Nc2ccc(S(N)(=O)=O)cc2)cc1 (stereo not given)	35*	71*
CCn1c(Cn2cccn2)nc2cc(NC(=O)CC(C)C)ccc21	18	20
O=C(c1nc(-c2cccc3[nH]ccc23)no1)N1CCCC1	6	48*
O=C1CC2(C(=O)N(CC3CCCCC3)c3ccccc32)c2cn[nH]c2N1 (stereo not given)	-1	5
CCN1C[C@H]2CCN(C(=O)c3cnccn3)CC[C@H]2S1(=O)=O	-8	-17
Cc1ccc(Cl)cc1N(C)C(=O)[C@H]1[C@@H]2C[C@@H]3[C@H]1C(=O)O[C@@H]3C2	3	19
CCc1ccc(-n2cc(OC(C)=O)c3c2nc(C)n2c4ccccc4nc32)cc1	-148	-376
CC(C)(C)c1ccc(Cn2nnc3c(=O)[nH]c(C4CCN(S(=O)(=O)c5ccc(S(=O)(=O)NC6CC6)cc5)CC4)nc32)cc1	32*	10
O=C(c1ccc(OC2CCN(C(=O)C3CCCCC3)CC2)nc1)N1CCOCC1	-11	-17
COc1ccc(-c2cn3ccc4cc(OC)c(OC)cc4c3c2-c2ccc(OC)c(OC)c2)cc1	-17	-26
CCOc1ccccc1NC(=O)Cn1nnc(C(=O)Nc2cc(C)cc(C)c2)c1N	-1	23
CN(C)C1CCN(C(=O)c2cc(-c3cnc(-c4cccc(F)c4)nc3)cn2C)C1 (stereo not given)	-13	-34
COc1ccc(NC(=O)C(C)CN2CCN(c3ccccc3)C(=O)C2=O)cc1 (stereo not given)	5	12
O=C(CSc1ccccc1)N1CCc2c(nc(-c3ccc(F)cc3)[nH]c2=O)C1	11	15
CC(OC(=O)c1ccc(N(C)C)cc1)C(=O)NC1CCCC1 (stereo not given)	14	16
Cc1nc(-c2ccccc2)sc1C(=O)/C=C/c1ccccc1[N+](=O)[O-]	29	38*
SMILES	USP28 block	USP30 block
COc1cccc(NC(=O)c2ccc(SCCN3CCOCC3)nc2)c1	40*	-5
NCCNC(=O)N1CCC2(CC1)OC(=O)N(Cc1ccccc1)c1ccccc12	34*	5
Clc1ccc(Cl)c(-c2nc(-c3cccs3)no2)c1	2	-19
Cc1cccc(CSc2nc3nc4c(cn3n2)C(=O)CC(C)(C)C4)c1	17	35*
CCO[C@H]1CN(C(=O)c2cccnc2OC)[C@@H]2CCCO[C@H]12	-8	-12
Cc1ccc(NC(=O)Cn2c(C)ccc(NC(=O)Nc3cccc(C)c3)c2=O)cc1	-4	-20
Cn1cc2nc(SCC(=O)Nc3ccc(Cl)cc3F)n(CC3CC3)c(=O)c2n1	-2	-21
COc1cnc(CSc2ccc(C)cc2)cc1OCC(=O)Nc1ccccc1	-6	36*
CC(=O)c1cccc(NC(=O)Cc2c(C)nc3c(-c4ccccc4)c(C)nn3c2C)c1	-20	-17
Cn1ccnc1CN1CCC2(CC1)CCN(c1cncnc1)C2=O	-3	1
O=C1CC(c2ccc(Cl)cc2)n2nc(NC(=O)C3CC3)nc2N1 (stereo not given)	0	9
CC(=O)Nc1ccc(S(=O)(=O)N2CCCC2c2ccccc2)cc1 (stereo not given)	0	8
Cc1oc(-c2ccc(Cl)cc2)cc1C(=O)Nc1ccccc1	14	35*
c1ccc(-n2nnc(-c3noc(-c4cccnc4)n3)c2-c2ccncc2)cc1	11	54*
O=C(Cn1cnc2c(oc3nc4c(cc32)CCCC4)c1=O)N1CCCC1	-16	-47
O=C(NCc1ccccc1Cl)c1csnn1	2	1
Cc1csc(-c2cc(S(=O)(=O)NC3CCCC3)c(C)n2C)n1	-8	-27

Assay outcomes as filed in PubChem.
